Source: PubChem BioAssay (National Center for Advancing Translational Sciences (NCATS))
In the library only some 5.2% were active in any assay of this set; here they are far more common.
Tau ThT inhib – tau fibrillization inhibition (ThT binding). P10636. recombinant tau K18 P301L, heparin-induced fibrillization, ThT fluorescence. Potency, µM (highest dose often 57.4 µM), for the others: at the highest dose activity, negative = inhibition, hits mostly inhibitors. 270,000 compounds, 2.1% hits. AID 1460; also: potency is read from the fitted curve at half-maximal effect; nearly all actives have a fitted effect of over 55% in size
Target sequence (P10636 561-689 P618L limits assumed): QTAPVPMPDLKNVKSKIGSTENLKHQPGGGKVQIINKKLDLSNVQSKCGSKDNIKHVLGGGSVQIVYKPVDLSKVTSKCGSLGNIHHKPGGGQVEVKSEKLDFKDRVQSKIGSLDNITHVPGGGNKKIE
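Heparin-induced (20 uM) aggregation of recombinant human K18 P301L tau, 15 uM unlabeled with 0.24 uM labeled, pH 7 acetate buffer, 6 hr at 37 C with compound. Fibrils quantified by 30 uM ThT fluorescence after 1 hr ambient incubation.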
Sfp inh – Sfp phosphopantetheinyl transferase inhibition | Q9F4F7 | Biochemical Sfp PPTase activity, qHTS | Potency, µM, without a hit: largest response in the series, negative = inhibition, most hits filed as inhibitors | 310,000 compounds, 3.5% hits | AID 1490;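 also: the enzyme is Sfp with the accession as filed and its product quenches rhodamine fluorescence; potency is read from the fitted curve at half-maximal effect; 0% = enzyme reaction without inhibitor and -100% = no enzyme wells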
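Fluorescence-quenching assay: 15 nM Sfp-PPTase preincubated 15 min at room temperature with compound, then 5 uM rhodamine-CoA and 12.5 uM BHQ-2-labelled YbbR peptide added. Fluorescence (ex 525/em 598 nm) read at start and after 30 min; difference gives rate.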
FBPA coupling cs – inhibits coupling enzyme system, counter-screen for aldolase hits | coupling enzyme system counterscreen, AmpLite Red fluorescence | activity change, negative = inhibition, % at 58.2 µM, hits read low | 290,000 compounds, 0.67% hits | AID 2472; in the data active = activity change below about -30%
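Counterscreen of the coupled detection system alone, without aldolase: glyceraldehyde-3-phosphate coupling enzymes plus AmpLite Red readout. Compounds at 57.5 uM final, 10 min RT preincubation, 20 min RT reaction, fluorescence 525/598 nm.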
Tau FP inhib – blocks human tau fibril formation measured by polarization; P10636; K18 P301L tau heparin fibrillization, Alexa594 FP, 6 h; 280,000 compounds, 0.39% hits; Potency, µM (highest dose often 57.7 µM), inactives show at the top dose activity, negative = inhibition, hits mostly inhibitors; AID 1468; also: potency is read from the fitted curve at half-maximal effect; nearly all actives have a fitted effect of over 55% in size
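Recombinant K18 P301L […], labeled with Alexa 594 at 0.24 uM over 15 uM unlabeled; heparin inducer 20 uM final; 37 C, 6 hr; FP endpoint.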
Tau fluor counter – counter-screen for tau fibril formation inhibitors. tau K18 P301L (four-repeat tau fragment) Alexa594 fluorescence, heparin fibrillization. 280,000 compounds, 0.93% hits. AID 1463. Potency, µM (titrated, usually from 57.7 µM), for inactives: at the top dose activity change, negative = decrease; also: potency is read from the fitted curve at half-maximal effect; nearly all actives have a fitted effect of over 55% in size
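Human K18 P301L tau (15 uM unlabeled plus 0.24 uM Alexa 594-labeled, final) in 100 mM sodium acetate pH 7 was mixed with compound and 20 uM heparin and incubated 6 hr at 37 C.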
* marks the source's active call; other numbers are inactive results; ? = inconclusive; . = no result given; [ ] = remark or other dose. Unless noted, calls follow the shape of the dose curve; as a rule, active = well fitted curve in the direction sought with a large enough effect; inconclusive = small, poorly fitted or top-dose-only effect, or another doubt; inactive = no such curve, though single readings can be large; an effect the other way counts as inactive or inconclusive. Unless noted, % is scaled to controls: 0 for no effect and ±100 for the full control effect.

SMILES	Tau ThT inhib	Sfp inh	FBPA coupling cs	Tau FP inhib	Tau fluor counter
CC(=O)OC1C=C[C@@H](OC(C)=O)C1 (stereo partly drawn)	.	-14%	-1	.	.
CCOC(=O)CSc1nc2c(sc(=S)n2-c2ccccc2OC)c(=O)n1-c1ccccc1OC	.	10%	-13	.	.
Cc1ccc2c(c1)c1ccc3c(c1n2C)C(=O)C=CC3=O	.	2.5µM*	-12	?	0.89µM*[quencher]
CCc1cc(-c2n[nH]c(=S)n2N)n(C)n1	3%	40µM*	2	-1%	0%
c1ccc(N/N=C(\Cc2nc3ccccc3[nH]2)c2ccccc2)cc1	?	9%	0	1%	16µM*[quencher]
CCOc1ccc2nc3c(cc2c1)CN(CCCO)C(=NCCOC)S3	?	-26%	-16	-1%	-21%
CCN(CC)c1ccc(NC(=O)COC(=O)COc2ccccc2[N+](=O)[O-])cc1	-11%	-3%	0	15%	-25%
COC(=O)CCC(=O)OC1(C)C(=O)C=C2C=C(C3CC3)N(c3ccc(CO)cc3)C=C2C1=O (stereo not drawn)	-10%[11.5 µM]	-8%	-25	3%[11.6 µM]	-8%[11.6 µM]
C=CCN1C(=O)/C(=C/c2ccc(OC)cc2)S/C1=N/c1nccs1	-3%	0%	-1	-8%	-16%
COc1ccc(NC(=O)CN2CCCN(Cc3ccc(Cl)cc3)S2(=O)=O)cc1Cl	-12%	.	.	?	?
Cc1nc(N2CCCC2)ncc1C(=O)NCc1ccc(Cl)cc1	-3%	.	.	-2%	-3%
Cc1ccc(NC(=O)C2CCN(S(=O)(=O)c3ccc4c(c3)CCCN4C(=O)C3CCC3)CC2)cc1	-5%	.	.	-8%	-5%
CCCc1cc(=O)[nH]c(SCC(=O)NC)n1	0%	-8%	-1	-1%	-1%
COc1ccc(N2C(=O)CC(Nc3ccc(N4CCOCC4)cc3)C2=O)c(OC)c1 (stereo not drawn)	?	?	-8	0%	-21%
Nc1cc([N+](=O)[O-])ccc1Nc1ccc(O)cc1	13µM*	56µM*	-4	?	20µM*[quencher]
CC(C)C[C@H](N)c1nnc(S(=O)(=O)Cc2ccc(F)cc2)o1	-1%	14µM*	5	?	-3%
COc1ccc(-c2cn3nc(SCC(=O)Nc4cccc(C)c4C)ccc3n2)cc1	-18%	.	.	-7%	-4%
COc1cccc(C2=Nn3c(nnc3-c3ccc(OC)cc3OC)SC2)c1	.	-10%	-4	.	.
O=c1cnnc(N/N=C/c2c[nH]c3ccccc23)[nH]1	?	?	2	1%	-19%
O=C(NCCc1ccccc1Cl)c1ccc(Cn2c(=O)c3cccn3c3cccnc32)cc1	?	.	.	?	-11%
CCN(CCCNC(=O)c1cc(Nc2ccccc2OC)nc2ccccc12)c1cccc(C)c1	?	.	.	15%	?
O=C(Nc1ccc(OC(F)(F)F)cc1)NC1COc2ccccc2C1 (stereo not drawn)	-7%	.	.	-10%	-9%
CCC(C)NC(=O)c1c(-c2ccccc2)c(-c2ccccc2)nn(C)c1=O (stereo not drawn)	-1%	.	.	1%	-8%
S=C(NCCCN1CCOCC1)NCCCN1CCOCC1	-12%	7.1µM*	-22	-12%	-1%
Brc1ccc(-c2csc(N/N=C/c3ccco3)n2)cc1	16µM*	6%	-1	-13%	18µM*[quencher]
SMILES	Tau ThT inhib	Sfp inh	FBPA coupling cs	Tau FP inhib	Tau fluor counter
O=C(O)c1ccc(S(=O)(=O)/N=C2\C=C(Nc3ccccc3F)C(=O)c3ccccc32)cc1	.	?	-45*	.	.
O=C(/C=C/c1ccco1)N(Cc1ccccc1)C1CCS(=O)(=O)C1 (stereo not drawn)	?	25µM*	2	-7%	-8%
CCOC(=O)c1ccc(-n2c(=S)sc3c(=O)[nH]c(C)nc32)cc1	?	13µM*	5	-5%	-9%
CCN(Cc1ccccc1)c1ccc(N=Nc2nn(C)c(C)c2[N+](=O)[O-])cc1	10µM*	-6%	1	?	?
Cc1ccc(-c2csc(N3CCN(c4cc5c(cc4Cl)nc(-c4ccncc4)n5CCN4CCCCC4)CC3)n2)cc1	.	56µM*	-1	.	.
Cc1cc(C)c(C(=O)CSC2=NC(N)=C(C#N)C3(CCCCC3)C2C(N)=O)cc1C (stereo not drawn)	28µM*	-20%	-2	?	?
CCOC(=O)c1c(N)sc(C(O)(C(F)(F)F)C(F)(F)F)c1-c1ccc(Cl)cc1	?	23%	-1	3%	25µM*[quencher]
COc1ccc(C2C=C(Nc3ccccc3)C(=O)N2c2ccccc2)cc1OC (stereo not drawn)	13µM*	?	0	?	-25%
O=C(O)c1ncn(Cc2ccccc2)c1C(=O)O	-3%	50µM*	1	5%	-1%
CCCCC/C=C\C[C@@H](O)/C=C/C=C/C=C\[C@@H](O)CCCC(=O)O	2%	1%	-1	-2%	4%
CC1=C(C(=O)O)N2C(=O)C(NC(=O)c3nn(C)cc3Cl)C2SC1 (stereo not drawn)	-10%	40µM*	1	-8%	0%
CC[n+]1c(/C=C(\C)SC)sc2ccccc21	1%	79µM*	-11	0%	-3%
CC(=O)Nc1nc(N2C(=O)c3ccccc3C2=O)n(-c2ccccc2)n1	11%	8.9µM*	-5	0%	-1%
CCN(CC)C(=O)CSC1=Nc2ccccc2C2=NC(Cc3c[nH]c4ccccc34)C(=O)N12 (stereo not drawn)	-13%	50µM*	-28	1%	-7%
Cn1c(-c2ccc(F)cc2)cnc1SCC(=O)Nc1ccccc1	-6%	-7%	6	10%	-5%
Cc1ccc(-c2ccc(C(=O)Nc3cccc(F)c3)o2)c2ccccc12	?	71µM*	-28	-9%	?
COc1ccc(C(=O)OCc2cc(=O)n3nc(C4CC4)sc3n2)cc1OC	?	.	.	-3%	-8%
CCN(CC)c1ccc(/C=N/NC(=O)c2ccc(O)cc2)cc1	3.2µM*	-4%	1	16%	?
N=C1/C(=C\c2ccc(OCc3ccccc3)cc2)C(=O)N=C2SC(N3CCCC3)=NN12	4µM*	7%	2	-8%	?
CCCCC/C=C\C/C=C\C/C=C\C/C=C\CCCCCC(=O)NCCc1ccc(O)c(O)c1	-17%	-22%	4	17%	-22%
COCCCNc1c2c3c(cccc3[nH]c1=O)C(=O)c1ccccc1-2	?	79µM*	-19	2%	?
